Measurements taken from ChEMBL document CHEMBL3988442, “University of Dundee, Small-Polar-MMV Screening Library” (2021).
For some of these results: Entries with a potency or affinity are not part of this list.

What was measured:
Parameters in all cases: scale not given: direction of the effect not stated beside the values
[1] = target: Protein translocase subunit SecA (Escherichia coli (strain K12)) (UniProt P10408); test: Assay to Identify E. coli SecA ATPase Inhibitors; assay type: functional; details: 30 µM
Chain of Protein translocase subunit SecA (Escherichia coli (strain K12)) (P10408 whole entry): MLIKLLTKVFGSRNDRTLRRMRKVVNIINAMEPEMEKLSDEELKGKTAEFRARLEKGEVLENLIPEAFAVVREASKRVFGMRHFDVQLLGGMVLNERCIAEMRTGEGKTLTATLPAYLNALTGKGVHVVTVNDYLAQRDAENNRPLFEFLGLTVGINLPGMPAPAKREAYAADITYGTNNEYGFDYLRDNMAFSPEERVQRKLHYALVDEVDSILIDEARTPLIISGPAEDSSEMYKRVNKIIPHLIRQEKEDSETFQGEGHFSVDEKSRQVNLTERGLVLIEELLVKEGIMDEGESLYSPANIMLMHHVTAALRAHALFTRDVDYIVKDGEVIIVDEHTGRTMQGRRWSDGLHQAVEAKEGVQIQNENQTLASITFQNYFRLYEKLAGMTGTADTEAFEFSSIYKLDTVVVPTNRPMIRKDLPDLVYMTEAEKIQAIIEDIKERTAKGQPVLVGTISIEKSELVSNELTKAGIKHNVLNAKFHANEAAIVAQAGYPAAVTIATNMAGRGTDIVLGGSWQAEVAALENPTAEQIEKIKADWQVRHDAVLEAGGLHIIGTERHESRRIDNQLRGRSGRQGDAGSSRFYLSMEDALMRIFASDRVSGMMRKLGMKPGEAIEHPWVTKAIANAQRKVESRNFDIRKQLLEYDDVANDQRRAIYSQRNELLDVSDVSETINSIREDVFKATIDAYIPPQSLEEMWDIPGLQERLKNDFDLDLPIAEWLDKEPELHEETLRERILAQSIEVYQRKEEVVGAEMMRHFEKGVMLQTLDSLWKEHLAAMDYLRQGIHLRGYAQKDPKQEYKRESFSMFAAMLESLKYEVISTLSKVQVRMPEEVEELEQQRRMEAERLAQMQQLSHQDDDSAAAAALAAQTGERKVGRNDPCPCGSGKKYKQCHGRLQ

[2] = target: T1, Ubiquitin-activating enzyme e1, putative (Leishmania donovani (strain BPK282A1)) (UniProt E9BSI1); test: Leishmania donovani Ubiquitin Activating Enzyme (LdE1); assay type: functional; details: 30 µM
T1 sequence (whole entry): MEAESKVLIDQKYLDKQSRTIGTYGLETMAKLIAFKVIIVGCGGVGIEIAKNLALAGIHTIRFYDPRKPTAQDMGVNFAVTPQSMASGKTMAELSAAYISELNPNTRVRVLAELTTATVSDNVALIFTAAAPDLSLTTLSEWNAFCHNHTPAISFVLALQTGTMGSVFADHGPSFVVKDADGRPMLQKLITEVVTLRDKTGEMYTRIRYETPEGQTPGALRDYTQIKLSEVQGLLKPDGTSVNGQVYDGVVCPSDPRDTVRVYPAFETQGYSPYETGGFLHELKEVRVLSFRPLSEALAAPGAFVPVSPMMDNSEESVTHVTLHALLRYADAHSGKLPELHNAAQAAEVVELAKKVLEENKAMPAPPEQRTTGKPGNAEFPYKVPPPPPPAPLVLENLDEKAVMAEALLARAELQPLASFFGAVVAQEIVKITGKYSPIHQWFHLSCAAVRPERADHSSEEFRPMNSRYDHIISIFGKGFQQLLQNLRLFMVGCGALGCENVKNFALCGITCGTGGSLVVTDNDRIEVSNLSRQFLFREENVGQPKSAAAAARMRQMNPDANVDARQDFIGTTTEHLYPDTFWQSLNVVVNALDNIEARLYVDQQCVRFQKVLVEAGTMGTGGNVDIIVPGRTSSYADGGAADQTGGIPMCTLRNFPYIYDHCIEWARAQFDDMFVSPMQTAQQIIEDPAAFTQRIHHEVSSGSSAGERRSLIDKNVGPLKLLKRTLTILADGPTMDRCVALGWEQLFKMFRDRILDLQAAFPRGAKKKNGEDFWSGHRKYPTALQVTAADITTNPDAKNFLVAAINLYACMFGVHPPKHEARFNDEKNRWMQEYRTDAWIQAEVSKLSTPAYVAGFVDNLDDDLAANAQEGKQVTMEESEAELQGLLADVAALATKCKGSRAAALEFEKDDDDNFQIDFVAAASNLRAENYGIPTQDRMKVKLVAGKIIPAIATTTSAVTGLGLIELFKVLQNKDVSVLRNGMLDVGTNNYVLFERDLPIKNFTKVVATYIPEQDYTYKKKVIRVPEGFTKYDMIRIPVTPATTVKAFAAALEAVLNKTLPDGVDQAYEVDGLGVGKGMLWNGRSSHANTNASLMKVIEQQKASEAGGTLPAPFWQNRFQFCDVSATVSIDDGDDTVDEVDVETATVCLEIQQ

[3] = target: Sialic acid-binding Ig-like lectin 9 (Homo sapiens) (UniProt Q9Y336); test: Hs-Siglec9 ALPHAscreen SOP 20170721; details: 10 µM
Chain of Sialic acid-binding Ig-like lectin 9 (Homo sapiens) (Q9Y336 whole entry): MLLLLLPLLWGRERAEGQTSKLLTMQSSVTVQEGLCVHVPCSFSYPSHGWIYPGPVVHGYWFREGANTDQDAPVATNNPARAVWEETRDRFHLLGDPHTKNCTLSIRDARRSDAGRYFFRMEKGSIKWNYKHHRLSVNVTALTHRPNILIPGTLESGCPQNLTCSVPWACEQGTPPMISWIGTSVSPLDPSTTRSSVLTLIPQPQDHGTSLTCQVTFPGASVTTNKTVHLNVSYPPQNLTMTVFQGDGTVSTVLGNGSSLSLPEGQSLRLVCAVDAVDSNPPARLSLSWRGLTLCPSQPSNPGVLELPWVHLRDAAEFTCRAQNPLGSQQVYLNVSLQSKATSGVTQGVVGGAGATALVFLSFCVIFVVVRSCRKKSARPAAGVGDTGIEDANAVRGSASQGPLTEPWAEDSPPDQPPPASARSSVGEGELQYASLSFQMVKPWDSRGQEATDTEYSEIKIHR

Trypanosoma cruzi = test: Trypanosoma cruzi phosphomannomutase and mannose-1-phosphate guanylyltransferase assay; assay type: functional; details: 10 µM
[4] = target: T2, Arginase-2, mitochondrial (Homo sapiens) (UniProt P78540); test: in vitro enzyme assay to detect the production of urea directly proportional to the activity of Arginase II; assay type: functional; details: 33.3 µM; note: in the data most compounds retested in dose-response had high values
T2 sequence (whole entry): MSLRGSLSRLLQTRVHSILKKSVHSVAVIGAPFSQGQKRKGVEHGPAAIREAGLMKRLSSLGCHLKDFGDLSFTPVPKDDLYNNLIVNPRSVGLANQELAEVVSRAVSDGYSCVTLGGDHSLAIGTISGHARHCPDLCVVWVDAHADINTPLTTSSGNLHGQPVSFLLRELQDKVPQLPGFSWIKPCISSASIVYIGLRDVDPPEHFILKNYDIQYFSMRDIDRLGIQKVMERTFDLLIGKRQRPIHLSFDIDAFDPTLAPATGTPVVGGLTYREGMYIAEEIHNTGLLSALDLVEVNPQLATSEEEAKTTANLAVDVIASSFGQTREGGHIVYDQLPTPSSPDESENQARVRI

[5] = target: T3, Proteasome subunit beta (Trypanosoma cruzi) (UniProt O96673); test: Trypanosoma cruzi proteasome chymotrypsin-like activity (TcProtChymo) assay.; note: in the data most compounds retested in dose-response had high values; assay type: functional; details: 9.37 µM
T3 sequence (whole entry): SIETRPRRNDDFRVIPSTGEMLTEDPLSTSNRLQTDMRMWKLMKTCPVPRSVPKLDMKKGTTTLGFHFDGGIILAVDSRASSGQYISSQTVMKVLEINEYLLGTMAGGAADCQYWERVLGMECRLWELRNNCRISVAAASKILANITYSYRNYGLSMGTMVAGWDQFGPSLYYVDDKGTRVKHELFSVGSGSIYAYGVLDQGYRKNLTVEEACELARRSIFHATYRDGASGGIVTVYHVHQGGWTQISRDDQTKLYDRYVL

Homo sapiens = organism: Homo sapiens; test: To identify inhibition of the IFN signalling (Jak-Stat) pathway via expression of an eGFP reporter gene under the control of an IFN-stimulated response element (ISRE) containing MxA promoter.; assay type: functional; details: 30 µM
[6] = target: T4, Tyrosyl-tRNA synthetase, putative (Trypanosoma cruzi (strain CL Brener)) (UniProt Q4DSP6); test: Trypanosoma cruzi tyrosyl tRNA synthetase (TcYRS) _High Tyrosine SOP; assay type: functional; details: 30 µM; note: in the data most compounds retested in dose-response had high values
T4 sequence (whole entry): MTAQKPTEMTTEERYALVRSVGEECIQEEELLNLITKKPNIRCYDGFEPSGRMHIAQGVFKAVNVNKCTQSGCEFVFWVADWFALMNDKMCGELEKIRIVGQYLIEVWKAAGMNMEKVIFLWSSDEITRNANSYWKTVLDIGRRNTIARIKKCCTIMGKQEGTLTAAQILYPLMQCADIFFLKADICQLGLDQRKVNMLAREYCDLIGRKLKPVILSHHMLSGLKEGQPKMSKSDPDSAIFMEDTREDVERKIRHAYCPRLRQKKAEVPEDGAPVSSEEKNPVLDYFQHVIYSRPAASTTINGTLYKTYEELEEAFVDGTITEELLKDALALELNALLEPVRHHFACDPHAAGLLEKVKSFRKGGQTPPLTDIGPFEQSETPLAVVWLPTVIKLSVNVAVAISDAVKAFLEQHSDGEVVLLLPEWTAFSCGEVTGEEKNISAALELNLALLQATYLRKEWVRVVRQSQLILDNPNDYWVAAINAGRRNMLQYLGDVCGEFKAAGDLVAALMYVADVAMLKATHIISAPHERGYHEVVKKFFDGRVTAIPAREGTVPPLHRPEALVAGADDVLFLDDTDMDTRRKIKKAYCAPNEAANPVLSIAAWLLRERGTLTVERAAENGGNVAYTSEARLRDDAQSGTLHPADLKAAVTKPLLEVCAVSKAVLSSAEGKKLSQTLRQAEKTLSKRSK

[7] = target: T4, Tyrosyl-tRNA synthetase, putative (Trypanosoma cruzi (strain CL Brener)); test: Trypanosoma cruzi tyrosyl tRNA synthetase (TcYRS) SOP; assay type: functional; details: 30 µM
[8] = target: Chromo domain-containing protein 1 (Saccharomyces cerevisiae (strain ATCC 204508 / S288c) (Baker's yeast)) (UniProt P32657); test: ScCHD-1 Enzyme Inhibition Assay; assay type: functional; details: 30 µM; note: in the data most compounds retested in dose-response had high values
Chain of Chromo domain-containing protein 1 (Saccharomyces cerevisiae (strain ATCC 204508 / S288c) (Baker's yeast)) (P32657 whole entry, the tested form may be a part): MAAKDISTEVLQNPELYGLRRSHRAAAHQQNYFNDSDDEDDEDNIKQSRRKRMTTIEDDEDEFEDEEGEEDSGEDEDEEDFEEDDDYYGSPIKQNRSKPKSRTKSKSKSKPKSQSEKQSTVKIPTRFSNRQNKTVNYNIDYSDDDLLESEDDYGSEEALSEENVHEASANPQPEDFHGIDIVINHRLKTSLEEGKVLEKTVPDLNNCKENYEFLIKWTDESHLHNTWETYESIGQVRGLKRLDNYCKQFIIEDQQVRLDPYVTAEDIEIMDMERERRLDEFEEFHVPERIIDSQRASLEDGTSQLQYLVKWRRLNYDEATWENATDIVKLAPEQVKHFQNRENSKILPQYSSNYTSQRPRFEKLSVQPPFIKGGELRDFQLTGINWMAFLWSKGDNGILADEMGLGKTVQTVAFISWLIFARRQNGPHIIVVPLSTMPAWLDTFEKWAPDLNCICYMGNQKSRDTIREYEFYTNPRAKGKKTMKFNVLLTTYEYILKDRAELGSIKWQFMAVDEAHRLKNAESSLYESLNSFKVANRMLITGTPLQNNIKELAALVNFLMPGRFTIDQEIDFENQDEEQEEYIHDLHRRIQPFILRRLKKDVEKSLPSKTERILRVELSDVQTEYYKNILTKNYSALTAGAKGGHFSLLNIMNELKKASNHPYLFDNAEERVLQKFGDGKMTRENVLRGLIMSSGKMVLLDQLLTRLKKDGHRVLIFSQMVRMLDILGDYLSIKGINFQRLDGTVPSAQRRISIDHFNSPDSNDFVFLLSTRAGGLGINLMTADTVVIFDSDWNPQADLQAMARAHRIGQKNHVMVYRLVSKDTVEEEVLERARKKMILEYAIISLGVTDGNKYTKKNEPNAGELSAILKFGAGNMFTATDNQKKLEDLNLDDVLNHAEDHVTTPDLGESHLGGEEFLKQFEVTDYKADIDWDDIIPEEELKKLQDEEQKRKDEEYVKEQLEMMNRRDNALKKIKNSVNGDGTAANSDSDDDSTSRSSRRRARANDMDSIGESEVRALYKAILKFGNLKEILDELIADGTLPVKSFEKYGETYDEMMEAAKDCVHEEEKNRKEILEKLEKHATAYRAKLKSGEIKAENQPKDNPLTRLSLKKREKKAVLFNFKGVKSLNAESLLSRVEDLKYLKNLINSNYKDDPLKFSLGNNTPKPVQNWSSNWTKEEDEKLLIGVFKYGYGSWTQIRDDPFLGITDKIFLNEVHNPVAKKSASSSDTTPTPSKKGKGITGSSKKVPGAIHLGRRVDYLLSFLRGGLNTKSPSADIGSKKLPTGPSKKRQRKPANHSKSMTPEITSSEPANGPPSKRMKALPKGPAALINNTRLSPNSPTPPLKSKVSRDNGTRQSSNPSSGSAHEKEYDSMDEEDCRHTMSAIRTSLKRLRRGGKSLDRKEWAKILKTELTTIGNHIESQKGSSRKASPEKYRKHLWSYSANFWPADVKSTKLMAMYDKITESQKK

Compound	Percent Effect [1] [%]	Percent Effect [2] [%]	Percent Effect [3] [%]	Percent Effect (Trypanosoma cruzi) [%]	Percent Effect [4] [%]	Percent Effect [5] [%]	Percent Effect (Homo sapiens) [%]	Percent Effect [6] [%]	Percent Effect [7] [%]	Percent Effect [8] [%]
Cc1nc(C)n(CC2CCCN2Cc2cn3c(C)cccc3n2)n1 (stereo not given)	-1.02	2.67	7.22	4.62	2.66	8.4	-19.9	1.58	5.13	-11.6
O=C(Nc1cccc(N2CCCC2)c1)C1CCCN1c1nccs1 (stereo not given)	-2.06	-15.4	6.8	8.92	-1.23	1.79	-2.5	8.13	-1.21	-2.52
O=C(NCCCn1ccnc1)N1CCCC1c1cccs1 (stereo not given)	-1.21	12.8	-12.2	6.67	8.2	11	-4.65	7.18	18.1	-5.02
Cc1cc(NC(=O)NCC(C)N2CCc3ccccc32)no1 (stereo not given)	-4.79	26	2.28	-3.54	1.02	5.96	-2.59	12.8	21.2	-6.91
c1cc(CN2Cc3nnn(CC4CC4)c3C(COCC3CC3)C2)co1 (stereo not given)	-5.88	3.9	10.3	9.83	-8.1	9.62	-0.188	3.68	12.8	2.41
COCC(=O)N1CCC(c2nccnc2Oc2cccnc2C)CC1	0.43	14.7	-6.2	-3.35	4.87	15.6	-0.132	0	7.5	-22.1
Cc1cccc(-c2noc(CN3CCc4nn(C)c(=O)cc4C3)n2)c1	-3.9	16	1.97	-0.201	3.55	0.424	14.8	-5.79	-15.4	4.01
O=C(c1cnccn1)N1CCCC2(COCCN(CC3CC3)C2)C1 (stereo not given)	-3.64	-1.3	-5.88	-2.43	-0.81	7.15	-2.31	-0.526	5.13	-0.986
CC(C)(C)c1n[nH]c(C2CN(C(=O)CCC3CC3)CCO2)n1 (stereo not given)	-3.72	5.13	-3.95	9.86	-1.23	5.38	-22.9	3.35	13.2	-2.58
Cc1ncc2c(n1)CN(Cc1nc3ccccc3o1)CC2	-2.9	8	3.11	4.02	-2.22	3.31	-20.5	25.8	28.2	-12.9
COCc1nc(C(=O)NS(=O)(=O)c2ccc(C)cc2C)cs1	-3.05	0	4.98	1.97	4.1	-6.23	-17.6	2.39	1.21	-0.274
COc1cc(C)nc(N2CCN(C(=O)CNC(C)(C)C)CC2)n1	-1.19	5.13	-1.55	-1.22	4.51	-3.67	19.9	0.478	8.43	-2.39
COc1ccc(CNCc2ccnc(N3CCOCC3)c2)cc1OC	-2.27	33.3	-6.8	5.16	-8.61	10.7	11.3	6.22	20.5	-7.91
Cc1noc(C2CCN(C(=O)CN(C)c3ccc(Cl)cn3)CC2)n1	-1.77	12.8	-5.03	4.6	6.56	8.11	3.6	8.13	20.5	-1.95
CC(C)CC(CNC(=O)NCc1cc[nH]n1)N1CCOCC1 (stereo not given)	-1.69	17.9	-27	7.04	0.82	17.8	11.6	4.31	20.5	25
COCCN1CCCN(C(=O)NC(C)Cn2cccn2)CC1 (stereo not given)	0.234	15.6	-4.18	-8.77	4.3	10.9	14.4	5.88	11.8	-2.79
CN(Cc1nnc(-c2ccco2)o1)C1CCCN(c2cccnn2)C1 (stereo not given)	2.65	10.3	-14.4	-2.91	-0.82	28.4	30.2	3.35	8.43	1.33
Cc1cnn(CC2CCCCN2CCCS(N)(=O)=O)c1 (stereo not given)	-1.01	21.3	-1.72	-2.01	3.55	11.3	8.53	5.79	-2.56	-12.4
CCc1noc(C(C)N2CCOCC2)n1 (stereo not given)	-7.21	10.7	7.7	0.602	0.887	5.85	5.17	6.84	5.13	-8.94
